# Assay results taken from PubChem BioAssay.
# “And” between values parts separate entries of the source, which are not always exact repeats. Equal values may be shown once.
# Assay: CRL1545 cell growth, single agent and combined, cisplatin and BGB IC20 combos (AID 1671464);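 also: cells exposed to compound for 96 hours before readout; 0% = vehicle DMSO and 100% = high DMSO killing control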
# Conditions: CRL1545 osteosarcoma cells, measured here: with cisplatin IC20 combination, at 0.5 µM, stronger effect = higher value
row,Structure (SMILES),inhibition
1,Cc1c(N)nc(C(CC(N)=O)NCC(N)C(N)=O)nc1C(=O)NC(C(=O)NC(C)C(O)C(C)C(=O)NC(C(=O)NCCc1nc(-c2nc(C(=O)NCCC[S+](C)C)cs2)cs1)C(C)O)C(O[C@@H]1O[C@@H](CO)[C@@H](O)[C@H](O)[C@@H]1O[C@H]1O[C@H](CO)[C@@H](O)[C@H](OC(N)=O)[C@@H]1O)c1cnc[nH]1 (some centres undefined),33.8% and 46%
2,O=c1[nH]c(=O)n(C2OC(CO)C(O)C2O)cc1F (centres undefined),85.1%
3,O=P(O)(NCCCl)NCCCl,-44.9%
4,CC1(C)C(C(=O)Nc2ccc(S(=O)(=O)c3ccc(NC(=O)C4C(C)(C)C4(C)C)cc3)cc2)C1(C)C,-22.6%
5,CCC1(O)C(=O)OCc2c1cc1n(c2=O)Cc2cc3ccccc3nc2-1 (centres undefined),42.1% and 95.1%
6,NC(Cc1ccc(N(CCCl)CCCl)cc1)C(=O)O (centres undefined),-27.8%
7,COc1cc([C@@H]2c3cc4c(cc3[C@H](O)[C@H]3COC(=O)[C@H]23)OCO4)cc(OC)c1O,57.3% and 48.6%
8,COc1cc(C2c3cc4c(cc3C(O)C3COC(=O)C23)OCO4)cc(OC)c1OC (centres undefined),76.3%

# Same assay, conditions: CRL1545 osteosarcoma cells, single agent, at 0.05 µM, stronger effect = higher value
row,Structure (SMILES),inhibition
1,Cc1c(N)nc(C(CC(N)=O)NCC(N)C(N)=O)nc1C(=O)NC(C(=O)NC(C)C(O)C(C)C(=O)NC(C(=O)NCCc1nc(-c2nc(C(=O)NCCC[S+](C)C)cs2)cs1)C(C)O)C(O[C@@H]1O[C@@H](CO)[C@@H](O)[C@H](O)[C@@H]1O[C@H]1O[C@H](CO)[C@@H](O)[C@H](OC(N)=O)[C@@H]1O)c1cnc[nH]1 (some centres undefined),23% and 12.8%
2,O=c1[nH]c(=O)n(C2OC(CO)C(O)C2O)cc1F (centres undefined),57.8%
3,O=P(O)(NCCCl)NCCCl,-55%
4,CC1(C)C(C(=O)Nc2ccc(S(=O)(=O)c3ccc(NC(=O)C4C(C)(C)C4(C)C)cc3)cc2)C1(C)C,-37.3%
5,CCC1(O)C(=O)OCc2c1cc1n(c2=O)Cc2cc3ccccc3nc2-1 (centres undefined),32% and 28.6%
6,NC(Cc1ccc(N(CCCl)CCCl)cc1)C(=O)O (centres undefined),-31.8%
7,COc1cc([C@@H]2c3cc4c(cc3[C@H](O)[C@H]3COC(=O)[C@H]23)OCO4)cc(OC)c1O,-5.66% and 32.2%
8,COc1cc(C2c3cc4c(cc3C(O)C3COC(=O)C23)OCO4)cc(OC)c1OC (centres undefined),49.3%

# Same assay, conditions: CRL1545 osteosarcoma cells, single agent, at 5 µM, stronger effect = higher value
row,Structure (SMILES),inhibition
1,Cc1c(N)nc(C(CC(N)=O)NCC(N)C(N)=O)nc1C(=O)NC(C(=O)NC(C)C(O)C(C)C(=O)NC(C(=O)NCCc1nc(-c2nc(C(=O)NCCC[S+](C)C)cs2)cs1)C(C)O)C(O[C@@H]1O[C@@H](CO)[C@@H](O)[C@H](O)[C@@H]1O[C@H]1O[C@H](CO)[C@@H](O)[C@H](OC(N)=O)[C@@H]1O)c1cnc[nH]1 (some centres undefined),88.5% and 95.5%
2,O=c1[nH]c(=O)n(C2OC(CO)C(O)C2O)cc1F (centres undefined),99.7%
3,O=P(O)(NCCCl)NCCCl,-25.3%
4,CC1(C)C(C(=O)Nc2ccc(S(=O)(=O)c3ccc(NC(=O)C4C(C)(C)C4(C)C)cc3)cc2)C1(C)C,14.2%
5,CCC1(O)C(=O)OCc2c1cc1n(c2=O)Cc2cc3ccccc3nc2-1 (centres undefined),99.8% and 99.9%
6,NC(Cc1ccc(N(CCCl)CCCl)cc1)C(=O)O (centres undefined),43.7%
7,COc1cc([C@@H]2c3cc4c(cc3[C@H](O)[C@H]3COC(=O)[C@H]23)OCO4)cc(OC)c1O,83% and 76.2%
8,COc1cc(C2c3cc4c(cc3C(O)C3COC(=O)C23)OCO4)cc(OC)c1OC (centres undefined),85.7%
